Screening data from PubChem BioAssay.
HTT promoter inh – Primary qHTS for Identification of Small Molecule Inhibitors of Huntingtin Promoter Activity; HEK293 HTT promoter firefly luciferase reporter, 24 h; Potency, µM (series often up to 57.5 µM), for inactives: top-dose activity change, negative = inhibition, usual class: inhibitors; hit rate 0.93% among 48,000; also: potency is read from the fitted curve at half-maximal effect; nearly all actives have a fitted effect of over 50% in size
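HEK293 cells carrying firefly luciferase reporters were seeded at 2,500 per well in Opti-MEM and cultured for 24 h. They were then treated with compounds at up to 57.5 uM final for 24 h at 37 degrees C before Dual-Glo luminescence readout.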
HTT-AS promoter – Primary qHTS for Identification of Small Molecule Activators of Huntingtin-Antisense Promoter Activity; HEK293 HTT-AS promoter firefly luciferase reporter, 24 h; response scale: percent change from vehicle, -100% = no light; Potency, µM (doses to about 57.5 µM), for inactives: at the highest dose activity change, positive = activation, usual class: activators; hit rate 0.24% among 48,000; AID 1508624, 2021; also: potency is read from the fitted curve at half-maximal effect; nearly all actives have a fitted effect of over 55% in size
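Quantitative HTS used concentration series of up to 57.5 uM final on HEK293 luciferase reporter cells, 24 h at 37 degrees C. Readout was Dual-Glo firefly luminescence.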
NTMT1 inh – Primary qHTS for Inhibitors of N-terminal methyltransferase 1 (NTMT1): MTaseGlo Assay | N-terminal Xaa-Pro-Lys N-methyltransferase 1 (Homo sapiens), Q9BV86 | NTMT1 MTase-Glo SAH luminescence, purified enzyme | Potency, µM (series often up to 114 µM), without a hit: top-dose activity change, negative = inhibition, hits mostly inhibitors | hit rate 2.5% among 59,000;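 also: potency is read from the fitted curve at half-maximal effect; plate controls were DMSO vehicle for no effect and no enzyme for full effect; nearly all actives have a fitted effect of over 65% in size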
Target sequence (Q9BV86 whole entry, looked up): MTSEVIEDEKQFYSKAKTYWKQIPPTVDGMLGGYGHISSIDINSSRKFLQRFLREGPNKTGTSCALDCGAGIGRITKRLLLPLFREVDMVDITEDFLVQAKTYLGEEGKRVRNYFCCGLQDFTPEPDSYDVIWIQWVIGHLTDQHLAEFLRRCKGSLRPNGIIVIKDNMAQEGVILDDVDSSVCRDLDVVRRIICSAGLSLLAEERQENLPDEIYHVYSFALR
DRV1 agonist – qHTS for Agonists of Human Resolvin D1 Receptor DRV1; Probable G-protein coupled receptor 32 (Homo sapiens), O75388; hit rate 2.5% among 48,000; CHO-K1 GPR32 beta-arrestin PathHunter luminescence, 90 min; zero percent set by DMSO-only wells; activation, % at 76.9 µM;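 active = activation of at least 60% and not above a set upper limit, about 1 call in 100 departs from these limits; inconclusive = activation of 40% to 60%, or above that upper limit; inactive = activation under 40%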; also: 0% is about no effect
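Readings come from a cell-based beta-arrestin complementation format: CHO-K1 GPR32 stable cells (2,500/well) treated 90 min with compounds, then beta-Gal substrate added for 1 h before chemiluminescence imaging.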
Numbers without * were called inactive; ? = inconclusive; nt = no result shown; ! = not active in a repeat; [ ] = remark or other dose. Sampled rows, rich in hits. Any-hit rate of the full collection: about 4.6%. Unless noted, calls follow the shape of the dose curve; as a rule, active = well fitted curve in the direction sought with a large enough effect; inconclusive = small, poorly fitted or top-dose-only effect, or another doubt; inactive = no such curve, though single readings can be large; an effect the other way counts as inactive or inconclusive.

SMILES	HTT promoter inh	HTT-AS promoter	NTMT1 inh	DRV1 agonist
COc1ccccc1NC(=O)CSc1nc(-c2ccccc2F)nc2cc(=O)[nH]n12	-5.5%	-16.7%	7.7%	1.3
N#C/C(=C(\N)Sc1ccc(N)cc1)c1ccccc1C(F)(F)F	nt	nt	0.9%	nt
CCc1ccc(C(=O)c2cn(CC(=O)Nc3cc(OC)cc(OC)c3)c3ccc(CC)cc3c2=O)cc1	3.9%	-9.6%	-22.6%	8.0
Cc1c(Cl)ccc2sc(N3CCN(C(=O)c4ccco4)CC3)nc12	20.8%	?	0.9%	85.4*
O=C1OC(C(=O)Nc2ccc(Cl)c(C(F)(F)F)c2)Cc2ccccc21 (stereo not given)	nt	nt	nt	80.0*
CCc1cccc(NC(=O)CCc2c(C)nc3c(c2C)c(=O)n(C)c(=O)n3C)c1	-20.2%	-34.5%	89.1µM*	11.9
CCOC(=O)c1ccc(NC(=O)CN2C(=O)C(C)(C)c3ccccc32)cc1	?	-34.4%	6.7%	109.3*
CCN(CC)c1nc(-c2ccc(C(C)(C)C)cc2)nc2ccccc12	?	-10.0%[11.5 µM]	3.0%	2.8
CCC(=O)N1CCc2cc(Br)cc(S(=O)(=O)CCC(=O)N3CCN(c4cccc(C)c4)C(C)C3)c21 (stereo not given)	-12.5%	1.1%	?	-13.2
Cc1n[nH]c(C)c1CCc1nc2c3ccccc3nc(SCC(=O)Nc3ccc(F)cc3)n2n1	-5.3%	-45.3%	10.3%	72.0*
CNC(=O)O[C@H]1COc2ccc(N3CCN(C4COC4)CC3)cc2[C@@H]1NC(=O)c1ccc(F)cc1	nt	nt	1.1%[57.5 µM]	nt
O=C1CCCC2=C1C(c1ccccc1I)N=C(Nc1nc3ccccc3o1)N2 (stereo not given)	nt	nt	4.7%	nt
O=C1NC(=O)C(c2cnc3ccccn23)=C1c1cn2c3c(cc(F)cc13)CN(C(=O)N1CCCCC1)CC2	nt	nt	27µM*!	nt
COc1ccc(NC(=O)CN2C(=O)C(C)(C)c3ccccc32)cc1Cl	?	-12.2%[11.5 µM]	-2.3%	103.0*
Cc1cccc(N(C)C(=O)CCNS(=O)(=O)c2ccc3c(c2)CCN3C(=O)C2CC2)c1	-16.9%	?	6.3%	70.7*
Cc1cc(N)c2cc(NC(=O)Nc3ccc4nc(C)cc(N)c4c3)ccc2n1	-6.1%	-11.0%	20µM*	?
O=C(c1ccc(F)c(F)c1Nc1ccc(I)cc1F)N1CC(O)([C@@H]2CCCCN2)C1	nt	nt	31.6µM*!	nt
CC(NC(=O)c1cc2sccc2n1Cc1ccc(F)cc1)c1ccccc1 (stereo not given)	-13.7%	-20.6%	11.8%	99.8*
O=C(Nc1cccnc1)c1cccs1	nt	nt	-6.1%	nt
O=C1NC(=NCc2cccs2)S/C1=C/c1ccc2ncccc2c1	nt	nt	-28.5%	nt
O=C(CCNS(=O)(=O)c1ccc2c(c1)CCN2C(=O)C1CC1)N1CCN(c2cccc(C(F)(F)F)c2)CC1	28.2µM*	-48.9%	3.6%	73.7*
c1ccc(-c2cc3ncc4c(n3n2)-c2ccccc2OC4)cc1	67.1%	1.58µM*	?	-5.8
CCc1ccc(CNC(=O)c2ccc(NC(=O)N3CCSc4ncccc43)cc2)cc1	-26.7%	-15.8%	4.6%	-6.1
O=C1Nc2ccccc2/C1=C/c1cc(O)ccc1O	nt	nt	39.8µM*	nt
CN(C)C(=O)NC1CCC(CCN2CCN(c3cccc(Cl)c3Cl)CC2)CC1 (stereo not given)	nt	nt	1.0%[12.6 µM]	nt
SMILES	HTT promoter inh	HTT-AS promoter	NTMT1 inh	DRV1 agonist
Cc1cc(C)nc(SCC(=O)Nc2ncc(Cc3cccc4ccccc34)s2)n1	nt	nt	3.5%[57.5 µM]	nt
Oc1c(C(c2ccc(Cl)cc2Cl)N2CCN(c3ccccc3)CC2)sc2nc(-c3ccco3)nn12 (stereo not given)	-12.5%	-13.0%	5.0%	-5.7
CCc1ccc(CNCc2c(C(=O)O)n(Cc3ccc(C)cc3)c3cc(C)ccc23)cc1	?	-48.4%	-10.7%	32.6
COc1ccccc1CNC(=O)CSc1ncc2c(n1)-c1ccccc1N(Cc1ccc(C)cc1)S2(=O)=O	-5.9%	-8.5%	79.4µM*	-0.6
COc1ccc(CCNC(=O)CCc2c(C)c3cc4c(C)coc4c(C)c3oc2=O)cc1OC	-11.7%	-16.2%	89.1µM*	-9.3
CCc1ccc(CNCc2c(C(=O)O)n(Cc3cccc(F)c3)c3cc(OC)ccc23)cc1	?	-44.4%	-1.3%	109.4*
COc1ccc(CNc2ccc(-c3nc4ccccc4[nH]3)cc2)cc1OC	nt	nt	-1.0%[57.5 µM]	nt
